IL-1B inflam inh = inflammasome signaling inhibition, IL-1 beta readout; actives 4.7% (n = 360,000); AID 743279; activity change, % at 57.5 µM; THP-1 LPS/ATP IL-1B secretion, AlphaLISA, 16 h; stronger effect = lower value; in the data active = activity change below about -50%; inconclusive = mostly about -30% to -49%
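THP-1 cells pretreated 1 hr with compounds (up to 57.5 uM final), then stimulated with LPS (250 ng/mL final) plus ATP (1.25 mM final); secreted IL-1B measured by AlphaLISA after 16 hr, decreased signal indicating inhibition.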
DT40 TDP1 CPT = growth inhibition of DT40 Tdp1-/-;hTDP1 cells with camptothecin (screen for TDP1 inhibitors); chicken DT40 Tdp1-/-;hTDP1 cells + 20 nM CPT, ATP luminescence, 48 h; actives 12% (n = 420,000); Potency, µM (titrated, usually from 46.2 µM), hits mostly inhibitors; note: nearly all actives have a fitted effect of over 55% in size
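Cell growth measured by CellTiter-Glo luminescence after a minimum 48 h, 37 C compound exposure with 20 nM CPT in Tdp1-knockout DT40 cells stably expressing hTDP1, seeded 400/well; qHTS titration format.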
TGFb SMAD3 inh = TGF-b pathway inhibition | Potency, µM (top dose mostly 46.1 µM), most hits filed as inhibitors | HepG2 CAGA-GFP TGF-b/SMAD3 reporter, GFP fluorescence, 18 h; TGF-beta stimulated, 500 pg/mL final | actives 1.2% (n = 410,000); note: nearly all actives have a fitted effect of over 65% in size
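HEPG2 CAGA-GFP reporter cells (1000/well, DMEM with 1% FBS) received compounds, then recombinant TGF-beta at 500 pg/mL final for 18 hours at 37 degrees C. Per-cell GFP summed per well was normalised to unstimulated and stimulated DMSO controls before curve fitting.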
DT40 TDP1 no CPT = qHTS for Inhibitors of human tyrosyl-DNA phosphodiesterase 1 (TDP1): qHTS in cells in absence of CPT | actives 15% (n = 420,000) | DT40 Tdp1-/- hTDP1 cells, no CPT, ATP luminescence, 48 h | Potency, µM (titrated, usually from 46.2 µM), most hits filed as inhibitors; note: nearly all actives have a fitted effect of over 55% in size
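DT40 Tdp1-/-;hTDP1 cells, no CPT (DMSO vehicle only), 400 cells/well; compounds pin-transferred; ≥48 hr, 37 °C; CellTiter-Glo 30 min RT dark, luminescence read.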
HepG2 viability = HepG2 cytotoxicity, counter-screen for TGF-b inhibitors; HepG2 CAGA-GFP viability, ATP luminescence, 18 h; Potency, µM (titrated, usually from 46.1 µM), most hits filed as cytotoxic; actives 0.76% (n = 410,000)
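HepG2 CAGA-GFP cells (1000/well, DMEM with 1% FBS) received compound, then TGF-beta at 500 pg/mL final, and were incubated 18 hours at 37 degrees C. Viability was read by CellTiter-Glo luminescence. Media-only wells were set as complete cell-killing and DMSO as no toxicity.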
ASM inhibitor = inhibitors of human secretory acid sphingomyelinase. placental ASM, HMU-PC fluorogenic substrate, 60 min. P17405. actives 0.006% (n = 340,000). Potency, µM (doses to about 57.5 µM), actives largely listed as inhibitors
Target sequence (P17405 47-631 limits assumed): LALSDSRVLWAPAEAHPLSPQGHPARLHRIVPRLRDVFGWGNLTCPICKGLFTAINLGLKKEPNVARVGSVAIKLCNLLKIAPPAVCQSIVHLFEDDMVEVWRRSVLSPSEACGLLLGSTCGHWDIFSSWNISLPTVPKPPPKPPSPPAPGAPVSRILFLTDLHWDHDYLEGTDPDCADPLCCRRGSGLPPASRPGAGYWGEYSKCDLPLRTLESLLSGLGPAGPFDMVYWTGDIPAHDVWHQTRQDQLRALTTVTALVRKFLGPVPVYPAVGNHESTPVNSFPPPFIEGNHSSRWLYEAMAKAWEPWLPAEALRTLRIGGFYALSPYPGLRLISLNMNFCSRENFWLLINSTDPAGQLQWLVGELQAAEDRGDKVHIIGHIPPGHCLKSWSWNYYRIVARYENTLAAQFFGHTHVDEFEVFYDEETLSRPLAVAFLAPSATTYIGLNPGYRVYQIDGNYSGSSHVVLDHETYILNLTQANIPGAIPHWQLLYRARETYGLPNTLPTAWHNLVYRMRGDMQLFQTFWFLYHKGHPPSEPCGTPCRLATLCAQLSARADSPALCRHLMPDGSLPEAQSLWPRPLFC
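Human placenta-derived ASM preincubated with compound 10 min at room temperature, then reacted with 9 uM (final) fluorogenic HMU-PC substrate for 60 min at 37 C. Stop solution raises pH to 10; fluorescence read at Ex 386/Em 447 nm.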
Numbers stand for hits; n = inactive; u = inconclusive; x = no result shown. Most compounds without a hit are left out; they make up all but 19% or so of the library. Unless noted, calls come from the whole dose curve; as a rule, active = well fitted curve in the direction sought with a large enough effect; inconclusive = small, poorly fitted or top-dose-only effect, or another doubt; inactive = no such curve, though single readings can be large; an effect the other way counts as inactive or inconclusive.

SMILES	IL-1B inflam inh	DT40 TDP1 CPT	TGFb SMAD3 inh	DT40 TDP1 no CPT	HepG2 viability	ASM inhibitor
Cc1ccc(NC(=O)/C=N/OCC(=O)NCc2ccccc2Cl)cc1	n	u	n	n	n	n
CN(C)S(=O)(=O)c1ccc(C(=O)Nc2nc(-c3cccs3)cs2)cc1	n	21µM	n	u	n	n
O=C(/C=C/c1cc(Br)ccc1F)OCC(=O)N1CCCC1	n	n	n	n	n	n
CN(C(=O)c1cc2c(s1)-c1ccccc1S(=O)(=O)C2)c1ccccc1	n	12µM	n	23µM	n	n
O=C1C=Cc2cccc3ccc(O)c1c23	u	23µM	n	15µM	n	n
COc1ccc(CC(=O)OCC(=O)NC2CC2)cc1	n	n	n	n	n	n
O=C(Nc1cccc(NC(=O)c2cccs2)c1)c1ccc(F)cc1	-61	u	n	u	n	n
COc1cc(C(=O)N/N=C(\c2ccccc2)c2ccccn2)cc(OC)c1OC	n	2.6µM	n	2.6µM	n	n
Cc1ccccc1OCC(=O)Nc1ccc(OCc2cc(=O)n3ccsc3n2)cc1	x	n	n	n	n	x
O=C(NCc1cccc(Cl)c1)c1cnc(N2CCCCC2)c2ccccc12	x	16µM	u	26µM	n	x
COCCn1c(C)cc(O)c(C(c2ccc(OC)cc2)N2CCN(c3ccccc3)CC2)c1=O (stereo not drawn)	x	n	n	n	n	x
Cc1ccc(NC(=O)c2ccc3c(c2)NC(=O)c2ccccc2S3)cc1	x	3.7µM	n	2.6µM	n	x
COc1ccc(O)c(C(=O)c2cnn(C(=O)c3cccc(N(C)C)c3)c2)c1	n	18µM	n	18µM	n	n
CCOc1ccc(OCC(O)CN2CCc3ccccc3C2)cc1 (stereo not drawn)	n	n	n	u	n	n
c1ccc(-c2nc(N3CCCC3)nc3ccccc23)cc1	n	n	n	u	n	n
O=C(CC[C@H]1O[C@@H](n2ccc(=O)[nH]c2=O)[C@H](O)[C@@H]1O)N[C@H](Cc1ccccc1)C(=O)NCc1ccc2c(c1)OCO2	n	n	n	n	n	x
CCn1nc(-c2ccccc2)c(-c2ccccc2)c(C(=O)Nc2ccccc2C#N)c1=O	x	18µM	n	12µM	n	x
O=C(NCCc1ccc(Cl)cc1)c1ccc2c(c1)N(Cc1ccccc1)C(=O)CS2	x	16.4µM	n	18.4µM	n	x
COc1cccc(/C=N/NC(=O)CNC(=O)c2ccc3c(c2)OCCO3)c1O	n	16µM	n	u	n	n
Cc1ccc(S(=O)(=O)N(CC(=O)NCc2ccncc2)Cc2ccc(F)cc2)cc1	n	u	u	u	n	n
Cc1cc(C(=O)NCC(=O)Nc2ccc(F)c(F)c2)c(C)o1	n	n	n	n	n	n
Nn1cc(-c2ccccc2)nc1SCC(=O)N1CCN(S(=O)(=O)c2ccc3ccccc3c2)CC1	-51	u	u	u	n	n
O=C(C1CCN(S(=O)(=O)c2ccc(Br)cc2)CC1)N1CCOCC1	n	n	n	n	n	n
CCCCn1c(N)c(N(CCOC)C(=O)c2ccc(-c3ccccc3)cc2)c(=O)[nH]c1=O	n	n	n	n	n	n
Cc1ccc(NC(=O)CCc2nnc3ccc(N4CCC(C)CC4)nn23)nc1	-53	n	n	n	n	n
SMILES	IL-1B inflam inh	DT40 TDP1 CPT	TGFb SMAD3 inh	DT40 TDP1 no CPT	HepG2 viability	ASM inhibitor
CC1(C)CC2CC(C)(CN2C(=S)Nc2ccccc2F)C1 (stereo not drawn)	n	21µM	n	13µM	n	n
COc1ccc(-c2c(C)cc3oc(=O)cc(-c4ccccc4)c3c2C)cc1	n	23µM	u	u	n	n
CCCCNc1c(-c2cccc(OC)c2)nc2nc(C)cc(C)n12	n	18µM	x	16µM	x	x
Cc1cc(C)cc(C(=O)NCC(=O)N2CCN(c3cccc(Cl)c3)CC2)c1	-69.6	u	u	u	n	n
CCCCn1c(/C=N/Nc2nc3ccccc3[nH]2)nc2ccccc21	n	4.6µM	11µM	5.2µM	n	n
O=C1CCN(Cc2ccccc2)CCN1[C@H](CSc1ccccc1)Cc1ccccc1	n	23µM	n	20µM	n	n
O=C(Cn1c(=O)n(Cc2ccco2)c(=O)c2c3c(sc21)CCCC3)Nc1ccccc1	n	u	n	u	n	n
Cc1ccc(/C=C2/NC(=O)N(Cc3ccc(Br)cc3)C2=O)o1	n	u	n	u	n	n
CN(Cc1ccc(F)cc1)C(=O)c1cccc(S(=O)(=O)NCc2ccccc2)c1	n	u	n	u	n	n
Cc1cc(C)n(-c2cc(N3CCN(S(=O)(=O)c4ccc(Br)cc4)CC3)ccc2[N+](=O)[O-])n1	n	11.6µM	n	11.6µM	n	n
Cc1ccc(C)c(NC(=O)C2CCN(c3nn4c(=O)cc(C)nc4s3)CC2)c1	x	n	n	n	n	x
CCC(Oc1ccccc1)C(=O)NC1CCSC1=O (stereo not drawn)	u	n	n	n	n	n
CCOC(=O)NC(=O)CSc1nc(C)cc(C(F)(F)F)c1C#N	n	n	n	n	n	n
CN(C)CC1CCCCC1OC(=O)c1ccc(Cl)cc1 (stereo not drawn)	n	n	n	u	n	n
CCOC(=O)C1(C)CCCCCN1C(=O)c1ccc(Cl)nc1 (stereo not drawn)	n	n	n	n	n	x
CN(C)S(=O)(=O)N1CCN(c2ccnc3cc(Cl)ccc23)CC1	u	23.1µM	n	13µM	n	n
CCCCC1Cc2[nH]c(=S)[nH]c(=O)c2C(c2ccc(C(C)C)cc2)O1 (stereo not drawn)	n	16.4µM	x	23.1µM	x	x
Cc1ccc(CCNC(=O)CCCn2c(=O)c3ccccc3n(Cc3ccccc3C#N)c2=O)cc1	x	u	n	u	n	x
C/C(=N\NC(=O)c1cc(C)nc2ccccc12)c1ccco1	n	n	n	n	n	n
Cc1cn([C@@H](CCCCNC(=O)OC(C)(C)C)C(=O)NCCCCCCCCCCC(=O)N2CCN(C(=O)OC(C)(C)C)CC2)nn1	n	8.2µM	11.2µM	7.31µM	n	n
CCC(=O)Nc1cccc(C2=NOC3(C2)C[C@H](C(N)=O)N(C(=O)CC#N)C3)c1 (stereo partly drawn)	n	n	u	n	n	n
